Reference: PubChem BioAssay (NCI)
The panel holds about 79,000 compounds, 15% with a hit somewhere; the sample as a whole holds those more often. The source made the active and inactive calls. No stated cut-off is given here; in the data, active means growth inhibition above about 70%; inactive means the rest.

What was measured:
[1] = NCI Yeast Anticancer Drug Screen. Data for the wt1 strain (AID 149);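 further: 0% = growth of vehicle-treated wt1 cultures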; conditions: S. cerevisiae wt1 strain (SPY 50644) growth inhibition, active compounds read high
Method in brief: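 wt1 yeast, compound-treated; % growth inhibition vs vehicle control.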

[2] = NCI Yeast Anticancer Drug Screen. Data for the rad50EPP+ strain (AID 151);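 further: 0% = growth of vehicle-treated control cultures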; conditions: S. cerevisiae rad50 mutant strain, active compounds read high
Method in brief: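 Measured: growth inhibition of rad50EPP+ yeast. Reference: vehicle-treated controls. Screen uses strains with defined genetic alterations in DNA damage repair or cell cycle control.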

[3] = NCI Yeast Anticancer Drug Screen. Data for the mgt1 strain (AID 153); conditions: S. cerevisiae mgt1 mutant growth inhibition, active compounds read high
Method in brief: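 Compounds were applied to mgt1 mutant yeast, and growth was then compared against vehicle-treated control cultures to give percent inhibition.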

[4] = NCI Yeast Anticancer Drug Screen. Data for the rad50 strain (AID 155);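 further: 0% = growth of vehicle-only cultures of the same strain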; conditions: S. cerevisiae rad50 strain growth inhibition, active compounds read high
Method in brief: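 Genetically altered yeast (DNA repair pathway); compound treatment; growth inhibition vs vehicle ctrl.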

[5] = NCI Yeast Anticancer Drug Screen. Data for the mec2-1 strain (AID 157); conditions: S. cerevisiae mec2-1 strain, active compounds read high
Method in brief: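 Compounds were applied to mec2-1 yeast cells. Their growth was then compared with that of vehicle-treated cultures to give growth inhibition.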

[6] = NCI Yeast Anticancer Drug Screen. Data for the rad14 strain (AID 159);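 further: 0% = growth of vehicle-treated control cultures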; conditions: S. cerevisiae rad14 strain growth inhibition, active compounds read high
Method in brief: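 Test compounds were applied to a repair-deficient yeast strain. Its growth was then compared with that of cultures given vehicle alone, and inhibition was expressed relative to those controls.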

[7] = NCI Yeast Anticancer Drug Screen. Data for the sgs1 mgt1 strain (AID 161);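 further: 0% = growth of cultures given vehicle only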; conditions: S. cerevisiae sgs1 mgt1 strain, active compounds read high
Method in brief: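 This yeast growth screen uses a strain with defined DNA-repair lesions; compound-treated growth is compared with vehicle-treated growth.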

[8] = NCI Yeast Anticancer Drug Screen. Data for the CLN2oe strain (AID 163);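 further: 0% = growth of vehicle-only control cultures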; conditions: S. cerevisiae CLN2oe strain, active compounds read high
Method in brief: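 Cells of an engineered yeast line with disturbed cell-cycle regulation are treated with compound. Inhibition of growth is then calculated relative to the vehicle-treated reference.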

[9] = NCI Yeast Anticancer Drug Screen. Data for the cln2 rad14 strain (AID 165);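 further: 0% = growth equal to vehicle treated cultures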; conditions: S. cerevisiae cln2 rad14 strain, active compounds read high
Method in brief: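 Strain: cln2 rad14 yeast, altered in cell cycle control and DNA damage repair. Read-out: growth inhibition vs vehicle.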

[10] = NCI Yeast Anticancer Drug Screen. Data for the bub3 strain (AID 167); conditions: S. cerevisiae bub3 mutant strain, active compounds read high
Method in brief: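 Yeast carrying a defined mutation is treated with each compound, and growth is compared with that of vehicle-exposed cells to give inhibition.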

[11] = NCI Yeast Anticancer Drug Screen. Data for the wt2 strain (AID 169);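 further: 0% = growth of vehicle-treated yeast cultures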; conditions: S. cerevisiae wt2 strain growth inhibition, active compounds read high
Method in brief: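 Growth of compound-treated yeast is measured and expressed as inhibition relative to vehicle-only controls.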

[12] = NCI Yeast Anticancer Drug Screen. Data for the mlh1 strain (AID 171);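 further: 0% = growth of vehicle-treated control cultures of the same strain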; conditions: S. cerevisiae mlh1 strain growth inhibition, active compounds read high
Method in brief: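 Test agents were incubated with yeast bearing a defined DNA damage repair or cell cycle control alteration; values are growth inhibition normalised to vehicle-treated cultures.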

[13] = NCI Yeast Anticancer Drug Screen. Data for the sgs1 strain (AID 173);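 further: 0% = growth of vehicle-only control cultures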; conditions: S. cerevisiae sgs1 mutant, active compounds read high
Method in brief: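 Strain with an altered DNA repair or cell cycle pathway exposed to compound. Growth then measured. Value = inhibition versus vehicle control.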

[14] = NCI Yeast Anticancer Drug Screen. Data for the mlh1 rad18 strain (AID 175); conditions: S. cerevisiae mlh1 rad18 strain growth inhibition, active compounds read high
Method in brief: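 A repair-deficient yeast strain is exposed to test compound, and growth is scored relative to vehicle-treated controls.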

[15] = NCI Yeast Anticancer Drug Screen. Data for the rad18 strain (AID 177); conditions: S. cerevisiae rad18 mutant growth inhibition, active compounds read high
Method in brief: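 DNA-repair-defective yeast; compound treatment; growth inhibition scored against vehicle.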

[16] = at 5.0 µM (retest, dose inferred, filed as 0.5)
[17] = at 50.0 µM (retest, dose inferred, filed as 5.0)

Measured: growth inhibition

S=C1NC2=C(CSC/C2=C\c2ccc(Cl)cc2)C(c2ccc(Cl)cc2)N1 (stereo not drawn)
active: [1]; at 100.0 µM 76% | [3]; at 33.0 µM 72% | [3]; at 100.0 µM 82% | [4]; at 33.0 µM 74% | [4]; [17] 94% | [4]; at 50.0 µM 92.9% | [4]; at 100.0 µM 71% | [5]; [17] 95% | [5]; at 50.0 µM 83.7% | [5]; at 100.0 µM 77% | [6]; at 33.0 µM 71% | [6]; at 100.0 µM 74% | [7]; [17] 92% | [7]; at 50.0 µM 96.5% | [8]; at 100.0 µM 71% | [9]; [17] 92% | [9]; at 50.0 µM 95.2% | [10]; [17] 96% | [10]; at 50.0 µM 94.8% | [10]; at 100.0 µM 77% | [11]; at 100.0 µM 83% | [12]; at 33.0 µM 72% | [12]; at 100.0 µM 75% | [13]; at 33.0 µM 84% | [13]; at 100.0 µM 87% | [14]; [17] 96% | [14]; at 50.0 µM 90.7% | [15]; at 100.0 µM 73%
inactive: [1]; at 1.2 µM 8% | [1]; at 3.7 µM 19% | [1]; at 11.0 µM 24% | [1]; at 33.0 µM 61% | [2]; at 1.2 µM -3% | [2]; at 3.7 µM 12% | [2]; at 11.0 µM 12% | [2]; at 33.0 µM 16% | [2]; at 100.0 µM 9% | [3]; at 1.2 µM 29% | [3]; at 3.7 µM 31% | [3]; at 11.0 µM 44% | [4]; at 1.2 µM 20% | [4]; at 3.7 µM 42% | [4]; [16] -9% | [4]; at 11.0 µM 56% | [5]; at 1.2 µM 0% | [5]; at 3.7 µM -1% | [5]; [16] 5% | [5]; at 11.0 µM 24% | [5]; at 33.0 µM 61% | [6]; at 1.2 µM 11% | [6]; at 3.7 µM 26% | [6]; at 11.0 µM 38% | [7]; [16] 6% | [8]; at 1.2 µM -14% | [8]; at 3.7 µM 14% | [8]; at 11.0 µM 28% | [8]; at 33.0 µM 44% | [9]; [16] 11% | [10]; at 1.2 µM -39% | [10]; at 3.7 µM -7% | [10]; [16] -7% | [10]; at 11.0 µM 16% | [10]; at 33.0 µM 56% | [11]; at 1.2 µM 25% | [11]; at 3.7 µM 31% | [11]; at 11.0 µM 39% | [11]; at 33.0 µM 68% | [12]; at 1.2 µM 3% | [12]; at 3.7 µM 26% | [12]; at 11.0 µM 46% | [13]; at 1.2 µM 42% | [13]; at 3.7 µM 45% | [13]; at 11.0 µM 66% | [14]; [16] 16% | [15]; at 1.2 µM 15% | [15]; at 3.7 µM 25% | [15]; at 11.0 µM 28% | [15]; at 33.0 µM 63%
